The values that follow come from PubChem BioAssay (EPA / NIEHS).

Inconclusive results are not listed. Where a structure was tested more than once in an assay, its records may differ in their call. Active and inactive are the calls of the source. The calls were made as follows: active = hit-call score of the fitted dose curve at least 0.9, where 1 is the maximum; inconclusive = response in the unintended direction; inactive = score below 0.9.

Sequence of Cellular tumor antigen p53 (Homo sapiens) (P04637 whole entry, looked up, the tested form may be a part): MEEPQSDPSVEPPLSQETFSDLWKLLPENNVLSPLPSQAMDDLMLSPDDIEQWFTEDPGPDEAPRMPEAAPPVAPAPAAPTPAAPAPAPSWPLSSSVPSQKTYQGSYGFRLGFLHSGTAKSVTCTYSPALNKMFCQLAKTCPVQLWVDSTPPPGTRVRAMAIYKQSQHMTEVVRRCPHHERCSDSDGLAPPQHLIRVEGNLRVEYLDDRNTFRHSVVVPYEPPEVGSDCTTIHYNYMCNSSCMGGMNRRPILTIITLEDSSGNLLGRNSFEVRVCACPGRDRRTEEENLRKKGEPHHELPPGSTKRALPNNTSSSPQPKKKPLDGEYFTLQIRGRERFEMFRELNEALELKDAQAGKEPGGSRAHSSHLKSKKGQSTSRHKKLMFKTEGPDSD

The experiment addresses Cellular tumor antigen p53 (Homo sapiens) (UniProt P04637). Kind of experiment: TOX21_p53_BLA_p2_ratio: Tox21 HCT-116 p53 Agonism Beta-lactamase Assay, Ratio, Phase 2 (AID 2283592). From the text: TOX21_p53_BLA_p2 is a cell-based, single-readout assay that uses HCT116, a human intestinal cell line, […] in a 1536-well plate.TOX21_p53_BLA_p2_ratio is an assay readout measuring reporter gene via receptor activity and designed using inducible reporter (beta lactamase induction) detected with GAL4 b-lactamase reporter gene. The signal is derived from the ratio of cleaved (ch2) to uncleaved (ch1) reporter gene substrate used as the measure of target activity.Data from the assay component TOX21_p53_BLA_p2_ratio was analyzed into 1 assay endpoint. This assay endpoint, TOX21_p53_BLA_p2_ratio, was analyzed in the positive analysis fitting direction relative to DMSO as the negative control and baseline of activity. Using a type of inducible reporter, gain-of-signal activity can be used to understand changes in the reporter gene as they relate to the gene TP53. Furthermore, this assay endpoint can be referred to as a primary readout, because this assay has produced multiple assay endpoints and this ratio serves a reporter gene function to understand target activity. To generalize the intended target to other relatable targets, this assay endpoint is annotated to the DNA binding intended target family, where the subfamily is tumor suppressor.
Thawing Method: Place 14 mL of pre-warmed thaw medium into a 15 mL of conical tub. Remove the vial of cells to be thawed from liquid nitrogen and thaw rapidly by placing at 37C in a water bath with gentle agitation for 1-2 minutes. Decontaminate the vial by wiping with 70% ethanol before opening in a biological safety cabinet. Transfer the vial contents drop-wise into 14 mL of thaw medium in a sterile 15-mL conical tub. Centrifuge cells at 900 rpm for 4 minutes and resuspend in thaw medium. Transfer contents to the T75 tissue culture flask containing Thaw Medium and place flask in a humidified 37C/5% CO2 incubator. Switch to growth medium at first passage.Propagation Method: Aspirate medium, rinse once in DPBS, add 0.25% Trypsin/EDTA and swirl to coat the cell evenly. Add an equal volume of Growth Medium to inactivate Trypsin after 2-3 minutes incubation at 37C. Centrifuge cells at 900 rpm for 4 minutes and resuspend in growth medium. Cell should be passage or fed at least twice a week.Assay Protocol: Harvest cells from culture in growth medium and resuspend in assay medium. 2.2 Dispense 4000 cells/5 uL/well into 1536-well black/clear bottom plates using a Multidrop dispenser. After the cells were incubated at 37C for 5 hours, 23 nL of compounds dissolved in DMSO were transferred to the assay plate by a PinTool resulting in a 217-fold dilution. Incubate the plates for 16 hours at 37C, 5% CO2. Add 1 uL of 6X LiveBLAzer FRET B/G (CCF4-AM) Substrate Mixture to each well using a BioRAPTR dispenser and incubate the plates at room temperature for 2 hours. Measure fluorescence intensity at 460 and 530 nm emission and 405 nm excitation by an Envision detector. Data is expressed as the ratio of 460nm/530nm emissions. Add 4 uL of Cell-titer Glo to each well using BioRAPTR and incubate the plates at room temperature for 2 hours. Measure fluorescence intensity by a VewLux plate reader.
With `F/C(COc1ccc2c(c1)[nH]c1ccccc12)=C1/CN2CCC1CC2`, the result was inactive. Still for that read-out and setting: with `O=C1OC(c2ccc(O)c(S(=O)(=O)O)c2)(c2ccc(O)c(S(=O)(=O)O)c2)c2c(Br)c(Br)c(Br)c(Br)c21` the entry was “inactive”. A word on the AC50: it is the concentration giving half of the maximal activity seen. `C[C@]12C/C(=C/O)C(=O)C[C@@H]1CC[C@@H]1[C@@H]2CC[C@@]2(C)[C@H]1CC[C@]2(C)O`: the result was inactive and the AC50 is 42.5 µM (active). Take `CCCCC/C=C\C/C=C\C/C=C\C/C=C\CCCC(=O)NCC(=O)O`: the result was inactive.

For the compound `CN1C(=O)CC(=O)N(c2ccccc2)c2cc(Cl)ccc21`, the outcome was inactive. Still for that read-out and setting: with `Cc1ccc2cc(C)ccc2c1` the entry was “inactive”; with `Cc1nnc2n1-c1ccc(Cl)cc1C(c1ccccc1Cl)=NC2`, “inactive”. With `Fc1ccc(C(OCCN2CCN(CCCc3ccccc3)CC2)c2ccc(F)cc2)cc1`, the concentration at half-maximal activity (AC50) was 33.7 µM (active). In the case of `CCCC=NO`, the result was inactive. Still for that read-out and setting: with `C[C@@H]([C@H](O)c1ccccc1)N(C)C` the entry was “inactive”; with `CNC(C)Cc1ccc2c(c1)OCO2` (stereo not given), “inactive”; with `N#CCCCCC#N`, “inactive”. For `O=CC=Cc1ccccc1`, the result was inactive.

For the compound `O=c1[nH]cc(N(CCCl)CCCl)c(=O)[nH]1`, the outcome was inactive.

`ClCC(Br)CBr` (stereo not given): the outcome was inactive.

Regarding `O=C(O)c1nn(Cc2ccc(Cl)cc2Cl)c2ccccc12`, the outcome was inactive. As for `NC(=O)CS(=O)C(c1ccccc1)c1ccccc1` (stereo not given), the outcome was inactive. Take `CCSCc1ccccc1OC(=O)NC`: the outcome was inactive. On the same count and under the same terms, the entry for `C[C@@H](Cc1ccccc1)NCCC(c1ccccc1)c1ccccc1` is “inactive”; for `O=S1(=O)OCCO1` it is “inactive”; for `OC(c1ccc(F)cc1)(c1cncnc1)c1ccccc1Cl` (stereo not given) it is “inactive”. On the same count and under the same terms, with `C[C@H]1[C@@H]2Cc3ccc(O)cc3[C@@]1(C)CCN2C` the entry was “inactive”.

As to `NC1=NC(=O)N2CC12` (stereo not given), the result was inactive. On the same count and under the same terms, the entry for `N#CC(C#N)=C(C#N)C#N` is “inactive”; for `O=S(=O)(Cl)Cl` it is “inactive”; for `CC(C)OC(=O)C(O)(c1ccc(Cl)cc1)c1ccc(Cl)cc1` it is “inactive”. The same measure, in the same setting: with `CCCCCl` the entry was “inactive”; with `CCC[N+](=O)[O-]`, “inactive”. The same measure, in the same setting: the entry for `O=C(Cl)C(Cl)Cl` is “inactive”. With `CCCCCCCCn1cc[n+](C)c1`, the AC50 was 9.49 µM (active) [middle of 4 runs]. Consider `Oc1cc(Cl)cc(Cl)c1`, for which the concentration at half-maximal activity (AC50) is 79 µM (active). For the compound `c1ccc2c(c1)CCCC2`, the outcome was inactive. `Cc1nnc2n1-c1sc(Br)cc1C(c1ccccc1Cl)=NC2`: the outcome was inactive. The same measure, in the same setting: with `CC[C@H]1C[C@@H]2C[C@H]3c4[nH]c5ccc(OC)cc5c4CCN(C2)[C@@H]13` the entry was “inactive”. In the case of `O=C(N/N=C/c1ccc([N+](=O)[O-])o1)c1cc([N+](=O)[O-])cc([N+](=O)[O-])c1O`, the outcome was inactive.

As to `COc1cccc([C@@]2(O)CCCC[C@@H]2CN(C)C)c1`, the outcome was inactive. The same measure, in the same setting: the entry for `O=C(O)c1cc(Cl)ccc1Cl` is “inactive”; for `CN(C)C(=O)Nc1cccc(OC(=O)NC(C)(C)C)c1` it is “inactive”. Regarding `CCC(=O)OC1(c2ccccc2)CCN(C)CC1`, the result was inactive.
